JMJD2E inh: blocks human JMJD2E demethylase activity | B2RXH2 | JMJD2E catalytic domain, FDH-coupled NADH fluorescence (FDH is formaldehyde dehydrogenase) | Potency, µM (series often up to 57.1 µM), inactives show at the top dose activity change, negative = inhibition, usual class: inhibitors | actives 1.6% (n = 230,000);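 also: 0% = wells with enzyme and -100% = buffer wells without enzyme; nearly all actives have a fitted effect of over 50% in size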
Target sequence (B2RXH2 1-337 limits assumed): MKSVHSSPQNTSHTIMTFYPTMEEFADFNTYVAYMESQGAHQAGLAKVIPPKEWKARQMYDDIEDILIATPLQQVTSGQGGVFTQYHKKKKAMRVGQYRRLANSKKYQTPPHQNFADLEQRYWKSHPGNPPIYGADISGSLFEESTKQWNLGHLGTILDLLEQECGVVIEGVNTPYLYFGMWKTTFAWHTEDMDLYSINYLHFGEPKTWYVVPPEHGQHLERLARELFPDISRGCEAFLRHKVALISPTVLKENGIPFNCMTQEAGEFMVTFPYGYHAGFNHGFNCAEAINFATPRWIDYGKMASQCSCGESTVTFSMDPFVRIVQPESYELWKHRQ
HPGD inh: inhibitors of human 15-hydroxyprostaglandin dehydrogenase (HPGD); purified HPGD, NADH fluorescence kinetic, PGE2 substrate; Potency, µM, for inactives: at the top dose activity change, negative = inhibition, usual class: inhibitors; actives 4.3% (n = 150,000); also: % is scaled to controls: 0 for no effect and ±100 for the full control effect
Target sequence (P15428 whole entry, looked up): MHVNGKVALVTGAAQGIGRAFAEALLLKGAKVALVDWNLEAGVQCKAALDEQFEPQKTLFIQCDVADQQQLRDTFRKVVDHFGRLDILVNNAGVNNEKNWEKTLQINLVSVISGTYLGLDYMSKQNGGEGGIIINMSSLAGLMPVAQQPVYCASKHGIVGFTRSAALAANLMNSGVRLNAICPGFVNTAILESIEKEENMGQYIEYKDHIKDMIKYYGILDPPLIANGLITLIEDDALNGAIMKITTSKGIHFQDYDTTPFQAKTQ
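NADH formation kinetics: reaction with 30 uM PGE2 and 1 mM NAD+ (final), 20 nM enzyme, Tris-HCl pH 8 with Tween 20, after 15 min compound preincubation at room temperature. Fluorescence change, last versus first of five reads.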
LMNA splice mod: modulators of lamin A splicing | HeLa LMNA splicing GFP/RFP minigene ratio, 48 h | Potency, µM (series often up to 46.1 µM), for the others: at the top dose ratio change, negative = inhibition, actives largely listed as inhibitors | actives 0.01% (n = 200,000) | AID 1487; active = well fitted inhibition curve with a large enough effect in the signal ratio, with a control signal flat, not every such curve was filed as active; inconclusive = small, poorly fitted or top-dose-only effect, or effect the other way, or a change in a side signal; the % refers to the signal ratio; also: % is scaled to controls: 0 for no effect and ±100 for the full control effect
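Read-out is the ratio of GFP to DsRed2 object intensity, acquired by 488 nm laser-scanning cytometry on HeLa lamin A-EGFP minigene reporter cells. Compound incubation 48 hrs at 37 °C in Opti-MEM with 2% FBS; DMSO 0.5% final.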
HTT aggregate: inhibitors of mutant huntingtin aggregate formation in PC12 cells; PC12 HttQ103-GFP aggregates, Acumen cytometry, 40 h; Potency, µM (titrated, usually from 46.1 µM), without a hit: top-dose activity change, negative = inhibition, actives largely listed as inhibitors; AID 1688; actives 1.1% (n = 220,000); active = well fitted curve in the direction sought with a large enough effect; inconclusive = small, poorly fitted or top-dose-only effect, or another doubt; inactive = no such curve, though single readings can be large; an effect the other way counts as inactive or inconclusive; also: % is scaled to controls: 0 for no effect and ±100 for the full control effect; nearly all actives have a fitted effect of over 60% in size
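Quantitative HTS on tebufenozide-induced (100 nM) PC12 cells stably expressing polyQ103 Huntingtin exon 1–GFP. Reduction of bright GFP aggregates, detected by laser scanning cytometry after lysis, identified actives across the titration.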
ALDH1A1 block: blocks purified human ALDH1A1 activity; actives 7.3% (n = 220,000); Potency, µM (top dose mostly 75.3 µM), inactives show at the highest dose activity, negative = inhibition, hits mostly inhibitors; AID 1030; Purified ALDH1A1, NADH fluorescence, propionaldehyde substrate;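 also: plate controls were no enzyme wells and a reference inhibitor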
HTT cytoprotect: cytoprotection in Huntington HTT-Q103 PC12 cell model; PC12 HTT-Q103 induced, cytoprotection, ATP luminescence, 40 h; Potency, µM (titrated, usually from 56.4 µM), for the others: cytoprotection (ATP increase), hits mostly activators; actives 0.14% (n = 230,000); active = well fitted curve in the direction sought with a large enough effect; inconclusive = small, poorly fitted or top-dose-only effect, or another doubt; inactive = no such curve, though single readings can be large; an effect the other way counts as inactive or inconclusive; also: % of control where 0% means no effect; nearly all actives have a fitted effect of over 45% in size
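PC12 cells with ecdysone-inducible HTT exon 1 Q103-GFP, induced with 100 nM tebufenozide and co-treated with library compounds in a dose series (1536-well, 1500 cells/well). Cytoprotection read as ATP content by ATPlite luminescence.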
Active calls of the source: *; u = inconclusive; x = no result shown; [ ] = another dose, or the depositor's remark. Most compounds without a hit are left out; they make up all but 9.2% or so of the library. Unless noted, calls follow the shape of the dose curve; as a rule, active = well fitted inhibition curve with a large enough effect (not every such curve was filed as active); inconclusive = small, poorly fitted or top-dose-only effect, or another doubt; inactive = no such curve, though single readings can be large or run the other way. Potency is read from the fitted curve at half-maximal effect.

SMILES | JMJD2E inh | HPGD inh | LMNA splice mod | HTT aggregate | ALDH1A1 block | HTT cytoprotect
Cn1c(-c2ccc(F)cc2)cnc1NCc1cc2c(cc1[N+](=O)[O-])OCO2 | -8% | -17% | -7% | 3% | 3% | 3%[10 µM]
CCCCC(=O)Nc1ccc(C(=O)N2CCN(C)CC2)cc1 | -4% | 14µM* | -9% | 1% | u | 10%[10 µM]
CCCCOc1ccc(Cc2n[nH]c(=S)n2N)cc1 | 0% | 2.5µM* | u | -2% | 10% | -9%[10 µM]
O=C(CCc1ccccc1)NNC(=O)Cc1ccccc1 | 7% | x | 9%[46 µM] | 2%[9.22 µM] | 17% | 28%[10 µM]
Cc1cc(C)nc(SCc2ccc(C(=O)N/N=C/c3cccc(O)c3O)cc2)n1 | 3.2µM* | -13% | u | -32% | 0% | -36%[0.074 µM]
CCn1c(SCC(=O)N2CCCCC2C)nc2ccsc2c1=O (configuration not stated) | 3% | u | u | -11% | 7.9µM* | -22%
CCOC(=O)c1ccc(N2C(=O)C=CC2=O)cc1 | 2% | 1.4µM* | u | 22µM* | 0.063µM* | -96%
CCOC(=O)C1=C(C)NC(=O)NC1c1ccc(-c2ccccc2F)o1 (configuration not stated) | -9% | 6% | u | -11% | 20µM* | -1%[0.074 µM]
CC1(C)C(/C=C/C=C/C=C/C=C2\N(CCCCS(=O)(=O)O)c3ccc4ccccc4c3C2(C)C)=[N+](CCCCS(=O)(=O)[O-])c2ccc3ccccc3c21 | x | x | x | 5% | x | 28%
O=C(CN1CCN(CC(=O)Nc2ccccc2F)CC1)Nc1ccc2c(c1)OCCO2 | -4% | x | x | -10% | 28µM* | -27%
Cc1ccccc1Nc1ncnc2c1c(-c1ccccc1)cn2-c1ccc(F)cc1 | x | x | -8%[46 µM] | x | x | x
NC[C@H](O)C1CCCCCCC1 | x | x | x | x | x | -27%[1.9 µM]
CCN1C(=O)/C(=C/c2nc3ccccc3c(=O)n2-c2ccccc2)c2ccccc21 | -2% | -11% | u | u | u | 18%[10 µM]
COc1ccc(OC)c(NC(=O)CSc2nnc(CNC(=O)c3ccco3)o2)c1 | -5% | -16% | 4% | 3% | 10µM* | 0%
COc1cccc(N2CC(C(=O)Nc3nnc(SCC(=O)Nc4cc(C)on4)s3)CC2=O)c1 (configuration not stated) | 1% | x | 7%[46 µM] | -15% | 4% | 8%
O=C1Nc2ccc(Br)cc2C1=Nc1ccc(-c2nnc3n2CCCCC3)cc1 | -7% | 4µM* | 7% | 19% | -5% | -16%
COc1ccc(/C=N/Nc2nnc(-c3ncc[nH]3)c3ccccc23)cc1 | -4% | -2% | 6% | u | 5% | -42%
O=C(N/N=C/c1cn(-c2ccccc2)nc1-c1cc2ccccc2o1)c1ccncc1 | -19% | -28% | u | 10µM* | 7% | 11%[10 µM]
Cc1cc(O)c(C(C)C)cc1Cl | x | -4% | u | -1% | 1% | 9%
Cc1ccc(N2CCN(/N=C/c3ccccc3[N+](=O)[O-])CC2)cc1 | -4% | x | x | 9% | 16µM* | -11%
CCOC(=O)c1scc(-c2ccc(C)cc2)c1S(=O)(=O)Nc1cccc(CC)c1 | x | x | -12%[46 µM] | x | x | x
COc1ccccc1CNC(=O)N/C=C/c1ccc(Cl)cc1 | -17% | x | 2%[9.22 µM] | -15% | 25µM* | -14%
CCC(Sc1nnc(-c2ccc(OC)c(OC)c2)c(-c2ccc(OC)c(OC)c2)n1)C(=O)NC1CCCC1 (configuration not stated) | x | x | 2%[46 µM] | x | x | x
O=C(NCC1CCCO1)c1cccc(Br)c1 (configuration not stated) | 5% | 25µM* | -1% | -4% | 7% | 0%
COc1cc2[nH]c(=S)nc(NCCCOC(C)C)c2cc1OC | u | 18µM* | 12% | 2% | u | 13%
SMILES | JMJD2E inh | HPGD inh | LMNA splice mod | HTT aggregate | ALDH1A1 block | HTT cytoprotect
Cc1ccc2occ(C3N[C@H](C(=O)O)CS3)c(=O)c2c1 (some centres not stated) | u | -9% | 2% | 10% | 1.4µM* | -24%
O=C1OC2(c3ccc(O)cc3Oc3cc(O)ccc32)c2c1c(-c1ccccc1)c(-c1ccccc1)c(-c1ccccc1)c2-c1ccccc1 | x | u | x | x | u | -12%[10 µM]
CC1CCN(S(=O)(=O)c2ccc3c(c2)N(CC(=O)NC(C)C)C(=O)CO3)CC1 | x | x | -1%[46 µM] | x | x | x
Cc1ccc2c(c1)N(CCC(=O)NCc1cccnc1)C(=O)CO2 | 0% | -4% | 9% | 7% | 23% | -17%
C#CC[N+](C)(C)CCCCCCCC | 11% | 1% | u | 8.9µM* | 3% | -12%[10 µM]
CCN1C(=O)c2cccc3c(S(=O)(=O)NCCc4c[nH]c5ccccc45)ccc1c23 | 4% | -9% | -4% | 24% | 14µM* | 2%
CCN1CCN(CC(=O)c2cc(Cl)ccc2Cl)CC1 | -16% | x | u | 2% | 14µM* | -16%
CC1(C)CC(=O)C2=C(C1)OC(N)=C(C#N)C21C(=O)N(Cc2ccccc2Cl)c2ccccc21 (configuration not stated) | 2% | -2% | 10% | 28% | 2.8µM* | -6%[10 µM]
Clc1ccccc1-c1nc(/C=N/N2CCOCC2)c2ccccn12 | u | x | -14%[46 µM] | 11% | 40µM* | -23%
CC[n+]1c(/C=C/c2ccc(N(C)C)cc2)ccc2ccccc21 | -3% | -25% | u | u | u | x
N=C1c2ccccc2CN1c1ccc(N2CCOCC2)c(S(=O)(=O)Nc2ccc(Cl)cc2)c1 | -5% | x | x | -4%[9.22 µM] | 1.8µM* | -9%[10 µM]
Cn1c(-c2ccc(F)cc2)cnc1NCc1cccc(F)c1 | u | 16µM* | -1% | 20% | 6.3µM* | -5%
COCCNC(=O)c1cc(Sc2nnc(C)s2)nc2ccccc12 | u | x | x | -21%[9.22 µM] | x | -20%[10 µM]
CC1(C)CC(=O)c2cc3c(N)c(C(=O)NCc4ccccc4)sc3nc2C1 | -8% | 1% | 9% | -12% | u | -8%
COCC(=O)N1CCC[C@@]2(CCN(Cc3ccccc3)C2)C1 | x | -5% | x | x | -4% | 24%
O=C(NC(=S)N1CCN(c2ccccn2)CC1)c1ccco1 | 6% | x | x | -2%[9.22 µM] | 11µM* | 3%[10 µM]
CC(C)OC(=O)C1CC(C)(O)C(=O)C(C(=O)OC(C)C)C1c1ccc([N+](=O)[O-])cc1 (configuration not stated) | -4% | x | x | 3% | -8% | 7%
CCOC(=O)N1CCN(c2ncnc3c2cnn3-c2ccc(Cl)cc2)CC1 | -21% | u | u | 5% | 4µM* | -11%[10 µM]
CC(C)Cn1c(N)c(C(=O)COC(=O)c2ccc3c(c2)OCCO3)c(=O)n(C)c1=O | -6% | -10% | u | u | 9% | -12%
CC(C)c1nnc(NC(=O)c2cccc(NC(=O)C(F)(F)F)c2)s1 | -11% | x | -8%[46 µM] | 15% | 22µM* | -82%
CN(C)CCNC(C(=O)Nc1cc(Cl)cc(Cl)c1)c1ccccc1 (configuration not stated) | -3% | x | -6%[46 µM] | 7% | 6% | -7%
Cc1ccc(C(=O)OCC(=O)NCc2cccs2)cc1 | 1% | u | -8% | 12% | -4% | 2%[10 µM]
NNC(=O)c1ccc([N+](=O)[O-])c(CS(=O)(=O)c2ccc(Cl)cc2)c1 | 28% | -19% | 9% | -8% | 11µM* | -1%
